Assay outcomes from PubChem BioAssay.
The list is not random: actives were taken first. Their share in the collection is about 5.7%.
RORgamma inh = ROR gamma (mouse) transcription inhibition; P51450; actives 5.4% (n = 310,000); Potency, µM (doses to about 53.6 µM), for inactives: at the top dose activity change, negative = inhibition, most hits filed as inhibitors; Drosophila S2 Gal4-RORgamma UAS-luciferase reporter, 20 h; also: nearly all actives have a fitted effect of over 60% in size
Target sequence (P51450 whole entry, looked up, the tested form may be a part): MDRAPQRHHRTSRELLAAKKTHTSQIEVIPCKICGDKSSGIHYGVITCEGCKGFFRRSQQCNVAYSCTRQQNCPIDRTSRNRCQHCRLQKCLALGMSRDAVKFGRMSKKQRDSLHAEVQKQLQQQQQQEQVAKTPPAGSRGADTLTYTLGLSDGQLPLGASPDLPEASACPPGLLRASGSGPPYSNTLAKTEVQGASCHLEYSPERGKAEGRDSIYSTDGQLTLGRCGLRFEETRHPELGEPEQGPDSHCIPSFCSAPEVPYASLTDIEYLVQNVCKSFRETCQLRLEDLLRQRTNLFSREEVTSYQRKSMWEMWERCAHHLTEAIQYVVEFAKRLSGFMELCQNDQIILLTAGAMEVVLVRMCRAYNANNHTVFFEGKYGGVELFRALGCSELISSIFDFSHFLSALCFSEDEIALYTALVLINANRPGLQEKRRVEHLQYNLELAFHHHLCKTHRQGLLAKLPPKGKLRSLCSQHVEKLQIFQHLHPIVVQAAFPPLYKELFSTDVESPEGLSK
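Drosophila S2 cells stably expressing Gal4-DBD/mouse RORγ fusion under metallothionein promoter plus UAS-luciferase; compound 1 h, then 700 uM CuSO4 induction for 20 h at ambient temperature; inhibition read as reduced luminescence.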
NPSR antagonist = neuropeptide S receptor (human) antagonism, cAMP. actives 1% (n = 220,000). Potency, µM (top dose mostly 38.3 µM), for inactives: top-dose activity change, negative = inhibition, most hits filed as inhibitors. CHO-NPSR cells, cAMP TR-FRET, antagonist mode; also: nearly all actives have a fitted effect of over 50% in size
B2AR arrestin = agonists driving beta-arrestin recruitment to human beta2-adrenergic receptor | P07550 | beta-arrestin recruitment to beta2AR, cell-based reporter | Potency, µM (highest dose often 46.1 µM), inactives show at the top dose activation, usual class: activators | actives 0.02% (n = 330,000) | AID 492947;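 also: 0% = DMSO controls and full agonism = EC100 isoproterenol or metaproterenol; nearly all actives have a fitted effect of over 65% in size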
VP16 counter = counter-screen for ROR gamma inhibitors: Gal4-VP16 reporter; AID 2546; Drosophila S2 Gal4-VP16 UAS-luciferase, luminescence, 20 h; actives 3.5% (n = 310,000); Potency, µM (doses to about 53.6 µM), for inactives: at the highest dose activity, negative = inhibition, most hits filed as inhibitors;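 also: Gal4-VP16 expression switched on by copper sulfate through the metallothionein promoter; nearly all actives have a fitted effect of over 50% in size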
Starred values were filed as active, the others as inactive; u = inconclusive; x = not tested or not shown; ! = a repeat was not active; [ ] = dose if it differs, or a comment. Calls follow the shape of the dose curve; as a rule, active = well fitted curve in the direction sought with a large enough effect; inconclusive = small, poorly fitted or top-dose-only effect, or another doubt; inactive = no such curve, though single readings can be large; an effect the other way counts as inactive or inconclusive. Unless noted, % is scaled to controls: 0 for no effect and ±100 for the full control effect; potency is read from the fitted curve at half-maximal effect.

SMILES	RORgamma inh	NPSR antagonist	B2AR arrestin	VP16 counter
COc1ccccc1CNc1ncnc2ccc(-c3ccc(N(C)C)cc3)cc12	-3.5%	x	x	3.0%
COc1ccc2nc(C)cc(SCC(=O)N/N=C/c3cccc4ccccc34)c2c1	11.2µM*	-16.0%[46.1 µM]	-0.2%	-25.5%
COC(=O)N/N=C(\C)c1ccccc1OC(F)F	3.5%	11.0%	2.7%	-1.2%
COC(=O)CC1C(=O)NCCN1C(=S)NC(=O)c1ccccc1[N+](=O)[O-] (stereo unspecified)	-19.7%	18.5%	-0.2%	-3.8%
CSc1nc(N)nc2c1ncn2CC(=O)N[C@H](C)c1cccc2ccccc12	x	x	0.2%	x
Cc1cccc2cc3c(nc12)SC(=NCC1CCCO1)N(Cc1ccco1)C3 (stereo unspecified)	2.82µM*	10µM*	-0.2%	3.16µM*
CC(=O)COc1ccc2c(c1C)O/C(=C\c1ccco1)C2=O	10µM*	x	0.8%	-20.1%
C=CCc1c(C)nc(C)nc1N/N=C/c1ccccc1	10µM*	1.3%[46.1 µM]	-0.2%	1.58µM*
Cc1onc(-c2ccccc2)c1C(=O)NNC(=S)NC(=O)c1ccc(Cl)cc1Cl	4.47µM*	10.3%	6.3%	11.2µM*
S=C(NCc1cccs1)Nc1ccccc1	10µM*	5.3%	-0.6%	u
O=C(Nc1nnc(C2=COCCO2)o1)c1cccc(C(F)(F)F)c1	0.562µM*	x	-0.4%	0.316µM*
Cc1noc(C)c1-c1nccc(NC2CC2)n1	-5.5%	x	x	1.0%
CCCCc1nnc(NC(=O)CN2C(=O)NC3(CCCCC3)C2=O)s1	5.8%	x	-0.9%	1.4%
Cc1ccc(-c2csc3ncnc(Sc4nnc(CN5CCCCCC5=O)o4)c23)cc1	10µM*	u	0.2%	u
NC(=O)c1cc(N2C(=O)C=CC2=O)ccc1Cl	7.08µM*	u	0.6%	7.08µM*
C=CCNC(=O)c1ccc(-n2cccc2)cc1	34.1%	0.5%	0.1%	-0.3%
COC(=O)C1=C(C)N(CCCCCC(=O)O)C(=O)NC1c1ccccc1 (stereo unspecified)	3.3%	x	x	-7.2%
Fc1c(F)c(F)c(N=Cc2ccc3ncccc3c2)c(F)c1F	-0.3%	4.5%	-1.2%	2.2%
CCOc1ccc(NC(C)c2cc(Cl)ccc2O)cc1 (stereo unspecified)	-9.5%	-3.7%[46.1 µM]	0.0%	-17.2%
CC(C)(C)c1ccc(O)c(N=Cc2cc(Br)ccc2O)c1	10µM*	-19.0%	-0.3%	u
Cc1ccn2c(NCc3ccccc3)c(-c3cccs3)nc2c1	14.1µM*	-49.0%	0.1%	u
C/C(CC(=O)NCc1ccccc1)=N\NC(N)=S	10µM*	12.6%	0.1%	-2.2%[10 µM]
CCOC(=O)c1cccc(NC(=S)NCc2ccc(C)cc2)c1	10µM*	10.8%	0.7%	u
COc1ccc(C(=O)/C=C/c2ccccc2)c(OC)c1	u	-2.9%	-0.2%	-11.8%
COC(=O)[C@H]1C[C@@H]1[C@H](NC(=O)c1cc(C)nn1C)c1ccccc1	-2.7%	x	x	13.7%
SMILES	RORgamma inh	NPSR antagonist	B2AR arrestin	VP16 counter
Cc1ccc(NC(=S)NNC(=O)c2c([N+](=O)[O-])c(C)nn2C)cc1	12.6µM*	-6.8%[46.1 µM]	0.1%	-19.4%
COc1ccc(/C=N/NC(=O)c2ccccc2O)cc1Cn1cc(Cl)cn1	6.31µM*	-18.2%[46.1 µM]	-0.9%	14.1µM*
COc1ccc(-c2cn3cc(C)ccc3n2)cc1OC	11.2µM*	-1.7%[46.1 µM]	-0.3%	u
Cc1ccc(CNC(=O)[C@H](C)[C@H]2C[C@]2(C)[C@H](NC(=O)OCc2ccccc2)c2ccccc2)c(F)c1F	27.9%	x	x	5.4%
COc1cc(NC(=S)NCCc2c[nH]c3ccccc23)c(OC)cc1Cl	7.08µM*	-11.6%[46.1 µM]	-1.1%	3.55µM*
Nc1c(Cl)ncnc1NCCc1ccc(O)cc1	-4.1%	9.5%	0.2%	7.94µM*
COC(=O)[C@@H]1CC[C@H](C)[C@@H](c2ccc(C)cc2)N1C(=O)c1ccc(/C=N\O[C@@H](C)CN2CCCc3nc(C)c(C)cc32)cc1	-1.3%[10 µM]	x	x	7.3%[10 µM]
COc1c(O)cc2oc3cc(O)c(CC=C(C)C)c(O)c3c(=O)c2c1CC=C(C)C	u	x	x	25.1µM*!
Clc1ccc(-c2ccc(/C=N/Nc3nncc(-c4ccccc4)n3)o2)cc1	0.794µM*	5.6%[46.1 µM]	0.1%	0.794µM*
CCn1c(COc2ccccc2C)nnc1SCC(=O)OC	3.0%	-1.7%[46.1 µM]	-0.2%	3.1%
